Assay [1] can be described thus: small molecules captured by biotinylated probe aFSTL3 – biochemical, small-molecule microarray, fluorescence 635/667, stem cell growth factor project, primary screen (AID 1064).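 Also: measures binding of the biotinylated anti-FSTL3 antibody to printed compounds.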 As to conditions: higher = more signal.
Assay [2] in a line: binders from COS7 lysate, DM2A8 probe, primary screen, torsin A project, cell lysate, small-molecule microarray, fluorescence 635/667 (AID 1065). Particulars: higher = more signal, COS7 lysate expressing mutant human TOR1A.
Assay [3] is described as follows: small molecules captured by biotinylated probe aFGF2 – biochemical, small-molecule microarray, fluorescence 635/667, stem cell growth factor project, primary screen (AID 1067).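 Also: measures binding of biotinylated aFGF2 protein to printed compounds on slides; z-score merges feature fluorescence and signal-to-noise across triplicate slides.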 Particulars: higher = more signal.
A short description of assay [4]: small molecules captured by biotinylated probe aFGF10 – biochemical, small-molecule microarray, fluorescence 635/667, stem cell growth factor project, primary screen (AID 1071).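 Also: score merges 667 nm spot intensity and signal to noise from triplicate slides.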 Particulars: higher = more signal.
The target in assay [5] is Neurogenic locus notch homolog protein 2 (Homo sapiens) (UniProt Q04721). Nature of the assay: small molecules binding Notch2 protein – biochemical, small-molecule microarray, 635 nm fluorescence, stem cell growth factors, primary screen (AID 1073). Particulars: higher = more signal.
Assay [6] deals with Pro-neuregulin-1, membrane-bound isoform (Homo sapiens) (UniProt Q02297). Nature of the assay: small molecules binding neuregulin-1 protein – biochemical, small-molecule microarray, fluorescence 635/667, psychiatric disease protein project, primary screen (AID 1075).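 Also: score combines 667 nm spot fluorescence with signal to noise.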 As to conditions: NRG1 binding, 635 nm fluorescence, higher = more signal.
For assay [7], the system named is Neuregulin-1 EGF-like domain. Kind of assay: small molecules binding NRG1 EGF domain – biochemical, small-molecule microarray, 635 nm fluorescence, primary screen (AID 1081).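 Also: binding of the protein to compounds printed on small-molecule microarray slides.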 Particulars: higher = more signal.
The nature of assay [8]: FRG1 expression reporter modulators in myotubes – cell-based, C2C12 myotubes, firefly/Renilla luciferase, luminescence, FRG1 inhibition for FSHD, primary screen (AID 1084). Particulars: FRG1 promoter luciferase, higher = more signal, called active from +8 up or from −8 down.
A short description of assay [9]: small molecules captured by biotinylated probe aFST – biochemical, small-molecule microarray, fluorescence 635/667, stem cell growth factor project, primary screen (AID 1086).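 Also: score merges 667 nm fluorescence with signal-to-noise of each printed compound spot.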 Particulars: higher = more signal.
Assay [10] is described as follows: binders of probe aHhip on microarray, primary screen, stem cell growth factor project, biochemical, small-molecule microarray, fluorescence 635/667 (AID 1087).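 Also: score merges spot fluorescence at 667nm with spot signal to noise ratio.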 Particulars: higher = more signal.
Assay [11] deals with PRMT1 (protein arginine N-methyltransferase 1). Kind of assay: small molecules binding arginine methyltransferase PRMT1 – biochemical, small-molecule microarray, 635 nm fluorescence, primary screen (AID 1088).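 Also: binding of Prmt1 protein to compounds spotted on small-molecule microarray slides.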 Particulars: higher = more signal.
Assay [12] in a line: growth effects on S. cerevisiae YJM789 – YJM789 clinical isolate, OD600, 24 h, basal, primary screen (AID 1089).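 Also: growth of clinical yeast isolate S. cerevisiae YJM 789 seeded 1000 cells per well; test concentration not given here.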 As to conditions: higher = more signal, called active from +8 up or from −8 down.
Assay [13] in a line: S. pombe growth modifiers, basal conditions – strain 972, OD600, 24 h, no modulator, primary screen (AID 1090).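 Also: basal condition with compound alone and no growth modifier present; test concentration not given here.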 As to conditions: S. pombe 972 growth, higher = more signal, called active from +8 up or from −8 down.
A short description of assay [14]: budding yeast growth modifiers under rapamycin – strain BY4716, OD600, 96 h, primary screen (AID 1091). Also: test concentration not given here. Particulars: S. cerevisiae BY4716 + rapamycin, higher = more signal, called active from +8 up or from −8 down.
Assay [15] concerns the target Torsin-1A-interacting protein 2 (Homo sapiens) (UniProt Q8NFQ8). Kind of assay: small molecules binding lysate-expressed LULL1 – cell lysate, human LULL1 lysate, 635/667 nm fluorescence, primary screen (AID 1092).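 Also: probe is lysate of COS7 cells overexpressing human LULL1; score merges per-feature 667 nm fluorescence with signal-to-noise.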 Particulars: small-molecule microarray, hLULL1 lysate binding, 635 nm fluorescence; higher = more signal.
Assay [16] is described as follows: optical density change of DRC41 E. coli – strain DRC41, OD650, 24 h, E. coli filamentation project, primary screen (AID 1093).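 Also: MC1000 strain lacking acrAB efflux and sulA so SOS filamentation is blocked; test concentration not given here.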 As to conditions: E. coli DRC41 growth, higher = more signal, called active from +8 up or from −8 down.
A short description of assay [17]: probe aLefty2 binding to arrayed compounds – biochemical, biotinylated probe, 635/667 nm fluorescence, primary screen (AID 1094).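 Also: score merges spot fluorescence near 667 nm with spot signal-to-noise ratio.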 As to conditions: small-molecule microarray, higher = more signal.
Assay [18] deals with Noggin (protein binding on small-molecule microarray). Nature of the assay: small molecules binding Noggin protein – biochemical, 635/667 nm fluorescence, primary screen (AID 1095).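 Also: score merges 667 nm feature fluorescence with signal to noise over triplicate slides.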 As to conditions: 635 nm fluorescence, higher = more signal.
For assay [19], the target named is Neurogenic locus notch homolog protein 3 (Homo sapiens) (UniProt Q9UM47). Nature of the assay: small molecules binding NOTCH3 protein – biochemical, 635/667 nm fluorescence, primary screen (AID 1096). As to conditions: small-molecule microarray, 635 nm fluorescence, higher = more signal.
Assay [20] is described as follows: probe aEGFR binding to arrayed compounds – biochemical, biotinylated probe, 635/667 nm fluorescence, primary screen (AID 1097).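 Also: probe is a biotinylated anti-EGFR antibody binding compounds printed on slides; score combines fluorescence near 667 nm and signal to noise of each spot.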 As to conditions: small-molecule microarray, higher = more signal.

Activity calls are given as the source filed them.

Sequence of Neurogenic locus notch homolog protein 2 (Homo sapiens) (Q04721 whole entry, looked up, canonical isoform): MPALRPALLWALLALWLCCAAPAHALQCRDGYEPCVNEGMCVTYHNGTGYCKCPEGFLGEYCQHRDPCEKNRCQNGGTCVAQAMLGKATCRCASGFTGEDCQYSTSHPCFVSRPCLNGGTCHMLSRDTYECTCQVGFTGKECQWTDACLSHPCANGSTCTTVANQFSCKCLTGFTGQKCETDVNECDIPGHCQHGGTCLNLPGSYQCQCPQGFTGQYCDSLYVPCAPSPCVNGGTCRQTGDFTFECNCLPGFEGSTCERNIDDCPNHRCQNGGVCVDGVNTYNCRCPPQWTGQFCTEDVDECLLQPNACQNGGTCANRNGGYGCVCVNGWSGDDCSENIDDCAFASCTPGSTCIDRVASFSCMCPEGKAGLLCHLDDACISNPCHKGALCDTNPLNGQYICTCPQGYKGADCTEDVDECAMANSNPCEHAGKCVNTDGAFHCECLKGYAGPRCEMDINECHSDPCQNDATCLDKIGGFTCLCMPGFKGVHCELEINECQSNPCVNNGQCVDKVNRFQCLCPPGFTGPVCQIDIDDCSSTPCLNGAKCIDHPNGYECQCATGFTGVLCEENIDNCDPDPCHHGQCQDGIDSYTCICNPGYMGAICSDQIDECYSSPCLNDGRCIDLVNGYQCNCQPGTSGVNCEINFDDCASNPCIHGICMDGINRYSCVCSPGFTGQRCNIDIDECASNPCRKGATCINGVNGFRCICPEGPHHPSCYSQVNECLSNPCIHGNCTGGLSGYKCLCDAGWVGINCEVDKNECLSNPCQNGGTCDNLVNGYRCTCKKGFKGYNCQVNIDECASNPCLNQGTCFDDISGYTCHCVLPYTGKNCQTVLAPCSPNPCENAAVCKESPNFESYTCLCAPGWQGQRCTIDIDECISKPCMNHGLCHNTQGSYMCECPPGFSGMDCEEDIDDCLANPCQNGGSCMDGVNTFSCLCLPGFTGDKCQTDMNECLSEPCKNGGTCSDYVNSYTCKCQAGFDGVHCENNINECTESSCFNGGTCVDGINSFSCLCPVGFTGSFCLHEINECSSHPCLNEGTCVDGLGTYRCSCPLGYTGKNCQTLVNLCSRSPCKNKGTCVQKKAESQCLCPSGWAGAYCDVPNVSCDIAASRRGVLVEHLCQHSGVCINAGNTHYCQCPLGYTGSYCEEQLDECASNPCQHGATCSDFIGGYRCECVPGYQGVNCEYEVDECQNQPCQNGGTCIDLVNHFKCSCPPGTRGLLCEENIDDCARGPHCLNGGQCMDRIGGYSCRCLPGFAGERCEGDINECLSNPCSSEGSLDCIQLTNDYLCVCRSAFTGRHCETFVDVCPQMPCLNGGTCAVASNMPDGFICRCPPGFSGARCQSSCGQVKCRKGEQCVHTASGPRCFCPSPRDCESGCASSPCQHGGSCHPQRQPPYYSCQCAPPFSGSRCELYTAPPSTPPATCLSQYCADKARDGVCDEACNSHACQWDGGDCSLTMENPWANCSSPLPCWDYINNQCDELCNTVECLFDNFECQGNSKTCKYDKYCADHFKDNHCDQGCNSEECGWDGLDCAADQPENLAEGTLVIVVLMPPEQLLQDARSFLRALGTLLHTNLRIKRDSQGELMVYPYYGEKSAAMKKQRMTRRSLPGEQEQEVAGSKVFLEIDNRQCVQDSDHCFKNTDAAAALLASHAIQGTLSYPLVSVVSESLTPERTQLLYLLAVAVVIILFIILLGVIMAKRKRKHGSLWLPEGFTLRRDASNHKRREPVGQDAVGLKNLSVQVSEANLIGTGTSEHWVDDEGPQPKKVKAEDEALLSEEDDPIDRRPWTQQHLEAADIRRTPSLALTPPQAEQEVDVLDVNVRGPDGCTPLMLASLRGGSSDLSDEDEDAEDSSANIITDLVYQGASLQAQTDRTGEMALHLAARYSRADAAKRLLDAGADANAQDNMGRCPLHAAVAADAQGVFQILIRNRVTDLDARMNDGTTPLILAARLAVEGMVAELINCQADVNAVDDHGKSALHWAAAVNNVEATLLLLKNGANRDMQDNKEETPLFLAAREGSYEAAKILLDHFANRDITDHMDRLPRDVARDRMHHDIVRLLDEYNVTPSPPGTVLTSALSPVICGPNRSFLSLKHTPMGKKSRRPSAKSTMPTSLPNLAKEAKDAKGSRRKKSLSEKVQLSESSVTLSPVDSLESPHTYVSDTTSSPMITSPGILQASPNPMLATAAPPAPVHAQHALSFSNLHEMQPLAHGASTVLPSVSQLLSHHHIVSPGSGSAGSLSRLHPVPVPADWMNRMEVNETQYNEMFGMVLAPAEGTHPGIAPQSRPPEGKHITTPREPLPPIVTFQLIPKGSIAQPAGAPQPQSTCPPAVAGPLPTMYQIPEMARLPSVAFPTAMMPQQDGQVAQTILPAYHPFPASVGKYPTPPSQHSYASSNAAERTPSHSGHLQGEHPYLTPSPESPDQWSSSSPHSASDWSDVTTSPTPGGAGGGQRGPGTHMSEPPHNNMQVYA
Sequence of Neurogenic locus notch homolog protein 3 (Homo sapiens) (Q9UM47 whole entry, looked up): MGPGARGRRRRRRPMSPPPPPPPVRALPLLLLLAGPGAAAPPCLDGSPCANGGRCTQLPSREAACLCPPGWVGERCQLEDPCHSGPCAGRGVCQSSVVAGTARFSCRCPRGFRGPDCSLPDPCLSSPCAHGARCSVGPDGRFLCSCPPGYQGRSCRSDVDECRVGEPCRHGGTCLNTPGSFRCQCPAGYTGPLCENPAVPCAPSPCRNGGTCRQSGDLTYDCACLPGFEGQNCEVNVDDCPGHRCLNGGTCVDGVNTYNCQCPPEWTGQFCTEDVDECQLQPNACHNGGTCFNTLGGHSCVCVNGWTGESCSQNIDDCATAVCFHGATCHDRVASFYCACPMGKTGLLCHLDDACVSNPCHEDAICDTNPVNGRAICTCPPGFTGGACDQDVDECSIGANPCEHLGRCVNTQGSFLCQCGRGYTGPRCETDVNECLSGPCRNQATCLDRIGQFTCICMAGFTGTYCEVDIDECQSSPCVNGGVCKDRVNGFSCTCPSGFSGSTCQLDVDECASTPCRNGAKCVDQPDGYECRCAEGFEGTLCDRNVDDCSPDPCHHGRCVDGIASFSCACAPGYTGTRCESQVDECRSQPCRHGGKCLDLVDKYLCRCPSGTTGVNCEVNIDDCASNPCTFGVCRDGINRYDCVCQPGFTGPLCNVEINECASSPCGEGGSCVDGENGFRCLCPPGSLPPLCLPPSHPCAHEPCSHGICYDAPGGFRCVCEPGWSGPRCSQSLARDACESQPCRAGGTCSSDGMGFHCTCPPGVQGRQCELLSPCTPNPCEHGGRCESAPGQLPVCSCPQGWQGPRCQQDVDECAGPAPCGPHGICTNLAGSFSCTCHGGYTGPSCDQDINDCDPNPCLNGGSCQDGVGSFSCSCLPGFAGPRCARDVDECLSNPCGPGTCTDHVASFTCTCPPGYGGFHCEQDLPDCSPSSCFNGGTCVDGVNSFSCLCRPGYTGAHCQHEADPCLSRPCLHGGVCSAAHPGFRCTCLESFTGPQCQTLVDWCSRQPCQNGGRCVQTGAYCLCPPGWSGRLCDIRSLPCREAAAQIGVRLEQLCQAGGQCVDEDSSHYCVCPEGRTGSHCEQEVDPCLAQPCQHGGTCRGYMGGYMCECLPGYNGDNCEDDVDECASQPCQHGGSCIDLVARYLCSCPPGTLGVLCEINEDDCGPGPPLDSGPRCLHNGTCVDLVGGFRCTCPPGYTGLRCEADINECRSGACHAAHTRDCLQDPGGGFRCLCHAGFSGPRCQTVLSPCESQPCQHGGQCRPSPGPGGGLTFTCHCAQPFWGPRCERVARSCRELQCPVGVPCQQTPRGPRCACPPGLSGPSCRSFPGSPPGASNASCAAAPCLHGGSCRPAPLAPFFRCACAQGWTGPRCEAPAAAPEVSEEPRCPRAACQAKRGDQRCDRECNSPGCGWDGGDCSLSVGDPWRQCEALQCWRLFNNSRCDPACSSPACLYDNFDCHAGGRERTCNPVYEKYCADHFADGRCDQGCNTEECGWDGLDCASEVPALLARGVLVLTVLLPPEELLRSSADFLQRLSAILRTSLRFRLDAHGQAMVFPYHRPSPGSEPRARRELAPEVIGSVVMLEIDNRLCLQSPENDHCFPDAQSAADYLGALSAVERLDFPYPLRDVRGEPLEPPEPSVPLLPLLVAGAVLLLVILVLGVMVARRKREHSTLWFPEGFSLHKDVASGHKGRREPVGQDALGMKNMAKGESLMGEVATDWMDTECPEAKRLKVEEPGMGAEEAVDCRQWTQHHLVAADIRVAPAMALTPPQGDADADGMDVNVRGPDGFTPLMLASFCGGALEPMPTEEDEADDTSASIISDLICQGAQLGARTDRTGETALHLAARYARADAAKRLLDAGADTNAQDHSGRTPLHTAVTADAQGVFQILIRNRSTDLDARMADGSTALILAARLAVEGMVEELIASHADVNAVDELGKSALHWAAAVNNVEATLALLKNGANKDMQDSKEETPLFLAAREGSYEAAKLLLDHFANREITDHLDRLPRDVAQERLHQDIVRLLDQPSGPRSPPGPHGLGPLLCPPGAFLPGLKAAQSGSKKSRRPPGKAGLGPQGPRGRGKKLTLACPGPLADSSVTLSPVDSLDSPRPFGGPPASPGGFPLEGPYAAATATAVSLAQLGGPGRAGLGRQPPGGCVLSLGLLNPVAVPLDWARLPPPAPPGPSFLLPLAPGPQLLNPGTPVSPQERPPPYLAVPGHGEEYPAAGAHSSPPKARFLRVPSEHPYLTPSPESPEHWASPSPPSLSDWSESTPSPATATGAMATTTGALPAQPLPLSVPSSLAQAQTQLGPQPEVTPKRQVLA

Take `COc1ccc([Si](C)(C)[C@@H]2[C@@H](CCO)O[C@]3(C(=O)N(Cc4ccc(N5C(=O)c6cccc7cccc5c67)cc4)c4ccccc43)[C@H]2C)cc1`: the composite z-score was 0.458 in [1]; 0.23 in assay [2]; -0.0566 in [3]; -0.383 in assay [4]; -0.35 in assay [5]; 0.995 in assay [6]. For the same molecule, the composite z-score in assay [7] is 0.695; in [9], -0.292; in assay [10], -0.189; in assay [11], 0.856; in [15], 0.854; in assay [17] it was -0.0728. Further, the figures for the composite z-score in assay [18], in assay [19] and in assay [20] were -0.753, -0.017 and -0.208, respectively. Also, the z-score in assay [8] is -3.01 (inactive); in assay [12], 1.41 (inactive); in assay [13], 1.54 (inactive); in assay [14] it was 35.5 (active); in [16], 0.631 (inactive).

For the molecule `Cc1ccc(S[C@]2(C(=O)NCCCN(C)C)CC(=O)N(Cc3ccccc3)[C@@H]2c2ccc(CO)cc2)cc1`, the composite z-score in [1] is 1.15; in assay [2], -0.533; in assay [3], -0.145; in assay [4] it was -0.193; in assay [5], -1.24; in [6] it was -0.234. For the same molecule, the composite z-score was -1.11 in [7]; -0.101 in assay [9]; -0.409 in [10]; 1.25 in assay [11]; 2.01 in assay [15]; 0.555 in assay [17]. Further, the composite z-score in [18] was -0.511; in assay [19], -0.631; in assay [20], -0.152. For the same molecule, the z-score in assay [8] was -1.76 (inactive); in assay [12], -0.933 (inactive); in [13] it was -1.18 (inactive); in assay [14], -1.03 (inactive); in assay [16], -0.0465 (inactive).

In the case of `CN1C(=O)C2C=CC(C(O)C=Cc3ccc([N+](=O)[O-])cc3)N(N3CCCCC3)C2C1=O` (stereo not given), the composite z-score is 1.79 in assay [1]; 1.62 in [2]; 0.556 in assay [3]; 1.11 in assay [4]; 1.69 in assay [5]; 1.69 in assay [6]. The composite z-score is 0.932 in [7]; 2.23 in assay [9]; 0.217 in assay [10]; 1.09 in [11]; 2.79 in [15]; 0.859 in assay [17]. The results for the composite z-score in [18], in [19] and in assay [20] were 0.38, 1.06 and 0.789, respectively. Besides, the z-score was 4.21 (inactive) in assay [8]; -0.704 (inactive) in assay [12]; -7.07 (inactive) in [13]; -0.476 (inactive) in assay [14]; -1.33 (inactive) in assay [16].

In the case of `Cc1ccc(N2C(=O)c3ccccc3[C@@H](C(=O)NCC(C)C)[C@@H]2c2ccc(CO)cc2)nc1`, the composite z-score in assay [1] is 0.341; in assay [2], -0.751; in [3], -0.161; in [4], -0.494; in [5] it was -1.07; in [6], -0.265. For the same molecule, the composite z-score in assay [7] is 0.346; in [9] it was -0.473; in [10], -0.0645; in assay [11], 0.137; in assay [15], 2.32; in assay [17], -0.186. Further, the composite z-score in [18] was -0.479; in assay [19] it was -1.03; in assay [20], -0.298. In addition, the z-score in assay [8] is -0.788 (inactive); in [12], 0.229 (inactive); in assay [13], 0.0994 (inactive); in assay [14], -0.456 (inactive); in assay [16] it was 0.409 (inactive).

On to `COc1ccc([Si](C)(C)[C@@H]2[C@@H](CCO)O[C@]3(C(=O)N(Cc4ccccc4)c4ccc(N(C=O)c5ccccc5)cc43)[C@H]2C)cc1`, for which the composite z-score was -0.106 in [1]; 0.255 in [2]; -0.133 in assay [3]; 0.465 in assay [4]; 0.154 in [5]; 0.359 in [6]. The composite z-score in assay [7] was 0.979; in assay [9], -0.176; in assay [10], -0.236; in assay [11], 1.28; in assay [15], 1.33; in [17] it was -0.0479. The values for the composite z-score in assay [18], in assay [19] and in [20] were 0.0182, 0.718 and -0.189, respectively. The z-score was -2.04 (inactive) in assay [8]; 0.697 (inactive) in [12]; 1.56 (inactive) in [13]; 7.37 (inactive) in assay [14]; 0.329 (inactive) in assay [16].
